From PubChem BioAssay
NLRP3 yeast inh = NALP3 inflammasome inhibitors in reconstituted yeast, primary screen, luminescence, uHTS; Yeast reconstituted NLRP3/ASC/caspase-1, beta-gal luminescence, 24 h; inhibition, % at 10 µM; 330,000 tested, 0.39% active; AID 2825, 2010;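 active = inhibition of 50% or more; inactive = inhibition below 50%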;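 also: plate controls were induced DMSO wells for no effect and uninduced yeast grown without galactose for full effect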
TIM10 inh = growth inhibitors of isogenic TIM10 control yeast, primary screen, counter-screen for tim10-1 yeast inhibitor project, luminescence, uHTS. 330,000 tested, 1.4% active. S. cerevisiae TIM10 strain growth, BacTiter-Glo luminescence, 24 h. inhibition, % at 10 µM;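 active = inhibition of 40% or more at the single tested concentration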;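 also: wild-type TIM10 isogenic control strain grown at permissive 25 °C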
tim10-1 inh = growth inhibitors of tim10-1 mutant yeast, primary screen, luminescence, uHTS | S. cerevisiae tim10-1 ts strain growth, BacTiter-Glo, 24 h | inhibition, % at 20 µM | 330,000 tested, 2.2% active;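 active = inhibition of at least 40%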;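 also: mutant grown at 25 °C; 0% = DMSO wells with yeast and 100% = wells holding no yeast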
SKKanGAS inh = S. pyogenes SKKanGAS growth inhibitors in kanamycin, primary screen, streptokinase expression inhibitor project, SKKanGAS strain, BacTiter-Glo luminescence | 6 h | inhibition, % at 7.5 µM | 300,000 tested, 1.3% active;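 active = mean replicate score, as percent of positive control median, at least 50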;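 also: strain carries kanamycin resistance gene driven by streptokinase promoter and grows in 40 µg/ml kanamycin; loss of luminescence reflects streptokinase promoter inhibition or plain growth inhibition; 0% = median of DMSO wells and 100% = positive control at its reference dose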
tim23-1 inh = growth inhibitors of tim23-1 mutant yeast, primary screen, luminescence, uHTS; 330,000 tested, 1.3% active; S. cerevisiae tim23-1 growth, BacTiter-Glo luminescence, 24 h; AID 463212, 2010; inhibition, % at 20 µM;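 active = growth inhibition of the mutant yeast at or above 50%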;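 also: temperature-sensitive mutant grown at 25 °C; plate controls were DMSO-treated mutant yeast for no effect and medium wells lacking yeast for full effect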
PfHsp90 set2 = growth inhibition of PfHsp90-expressing yeast, primary screen, antimalarial PfHsp90 inhibitor project, S. cerevisiae, BacTiter-Glo luminescence, single point, set 2 | 310,000 tested, 0.32% active | BacTiter-Glo ATP, 48 h; yeast lacking PDR1 and PDR3 efflux regulators | AID 504621, 2011 | inhibition, % at 9.4 µM;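 active = every replicate shows inhibition above about 80%, whatever the replicate mean, limit read from the data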;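 also: 0% = DMSO neutral controls and 100% = 20 µM radicicol positive controls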
TIM10 conf = growth inhibitors of wild-type TIM10 yeast, confirmation, counter-screen for tim10-1 synthetic lethality project, single concentration, luminescence, S. cerevisiae. shares compounds with TIM10 inh. S. cerevisiae tim10 strain growth, BacTiter-Glo luminescence, 24 h. inhibition, % at 10 µM. 4,600 tested, 63% active;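 active = inhibition of yeast growth at or above a set limit in either of two replicates at 10 µM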;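 also: this counterscreen used the strain with wild-type TIM10; 0% = yeast with DMSO and 100% = medium wells lacking yeast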
* hit, by the source's call; x = no result given. Hits are enriched below; roughly 4.6% of the tested compounds scored in any of these assays.

SMILES	NLRP3 yeast inh	TIM10 inh	tim10-1 inh	SKKanGAS inh	tim23-1 inh	PfHsp90 set2	TIM10 conf
Nn1c(SCC(=O)Nc2ccccc2F)nnc1-c1cccs1	6	-2	-16	-6	-11	x	x
O=C(Nc1nccs1)c1ccc(-c2ccccc2Cl)o1	-24	47*	10	-22	47	-72	25
Cc1cccc(C)c1NC(=S)NC(=O)c1ccc(Br)o1	-17	42*	34	0	38	-44	43*
CNc1nc(NN)nc(Nc2ccccc2)n1	20	96*	16	27	-2	4	6
COc1ccc(CNC(=O)c2ccc3c(=O)n(-c4ccccc4)c(=O)[nH]c3c2)cc1	9	-17	-5	-4	-18	-66	x
O=c1[nH]c(NNC(=S)NC2CCCCC2)nc2c1C1(CCCC1)Cc1ccccc1-2	1	41*	29	74*	40	-12	32*
S=C(NCc1ccccc1)N1CCN(c2cccc(Cl)c2)CC1	23	46*	26	11	45	-7	15
CCC(C)(C(=O)NC1CCCC1)N(C(=O)CC1NC(=O)NC1=O)c1c(C)n(C)n(-c2ccccc2)c1=O (stereo unspecified)	-3	8	7	1	12	2	x
ONC(=Nc1cccc(C(F)(F)F)c1)c1cccnc1	12	9	3	-6	4	4	x
COc1ccc(N(CC(=O)N2CCOCC2)S(C)(=O)=O)cc1OC	6	-8	-10	0	0	10	x
CC(C)(O)C#Cc1ccc(CNC[C@H]2O[C@@H](n3cnc4c(N)ncnc43)[C@H](O)[C@@H]2O)s1	x	-14	12	x	37	8	x
CC1(C(=O)OCC(=O)Nc2ccc3ccccc3c2)CC1(Cl)Cl (stereo unspecified)	9	48*	21	-2	43	-15	32*
CSc1nc(=S)n(-c2cc(C)ccc2C)c(C)c1C(C)=O	14	-3	16	1	16	-15	x
O=C(CCCSc1nc2ccccc2[nH]1)Nc1nnc(C2CC2)s1	1	10	6	-1	21	-4	x
CC(CCc1ccccc1)NC(=O)N1CCOCC1 (stereo unspecified)	4	-2	9	-4	2	9	x
CCC(=O)Nc1ccc(C(=O)OCc2ccc(Cl)c(Cl)c2)cc1	16	4	10	-4	3	-19	x
COc1ccc(C(=O)CC(=O)C(=O)Nc2cc(OC)ccc2OC)cc1	17	-12	-14	1	19	9	x
CC(=O)c1cc2c(cc1N/C(=N/S(=O)(=O)c1ccc(C)cc1)c1ccccc1)OCO2	15	43*	26	-7	30	25	2
COc1cccc(NC(=O)c2ccccc2Oc2ccccc2)c1	-2	12	10	11	26	10	x
CC(C)C(c1nnnn1Cc1ccco1)N1CCN(c2nc3ccccc3s2)CC1 (stereo unspecified)	8	45*	28	12	21	16	-25
CCn1c(=O)c(C(=O)NCc2cccnc2)c(O)c2ccccc21	6	44*	32	-1	42	x	33*
Cc1cccc(-n2c(-c3csc(C(C)C)c3)n[nH]c2=S)c1	21	42*	31	-8	43	20	30
N=C1SC(CC(=O)Nc2ccc([N+](=O)[O-])cc2)C(=O)N1c1ccccc1 (stereo unspecified)	-3	57*	-9	-5	5	-2	9
COc1ccc(N(CC(=O)NCc2ccc3c(c2)OCO3)S(=O)(=O)c2ccc(O)c(C(=O)O)c2)cc1	x	x	x	x	x	12	x
